# Measured values reported in PubChem BioAssay AID1709 (National Center for Advancing Translational Sciences (NCATS), 2009).
# Activity calls are given as the source filed them.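 Rule for the calls: active = lower max turbidity than the uninhibited signal, meaning microtubule assembly was blocked; inactive = reaching the full max turbidity.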
# Experiment: Assay for Inhibitors of Tau-Mediated Microtubule Assembly
# Details: purified tubulin + K18 tau, A340 turbidity kinetics, 45 min, at 50 µM; half-max time: measured here: time to half-max turbidity, stronger effect = higher value; max turbidity: stronger effect = lower value
# From the text: NIH Molecular Libraries Probe Production Network [MLPCN] NIH Chemical Genomics Center [NCGC] MLPCN Grant: X01 MH083262-01 Assay Provider: Carlo Ballatore, University of Pennsylvania NCGC Assay Overview: The microtubule-associated protein tau is an abundant protein in the axons of neurons that stabilizes microtubules. With its ability to modulate microtubule dynamics, tau contributes directly or indirectly, to key structural and regulatory cellular functions. Particularly important is the influence tau exerts on axonal transport, which allows signaling molecules, trophic factors and other essential cellular constituents to travel along the axons. Under pathological conditions, tau becomes sequestered into insoluble aggregates called neurofibrillary tangles. This phenomenon is believed to have pathological consequences by promoting axonal transport deficits that ultimately lead to synaptic dysfunction and neuronal loss. Because tau binds and stabilizes microtubules, tau fibrillization inhibitors were tested whether they interfere with tau-mediated tubulin polymerization. An in vitro assay was used where purified brain tubulin monomers were assembled into microtubules after the addition of GTP and tau. Microtubule assembly was monitored by the change in absorbance at 340 nm. Hong, M., Zhukareva, V., Vogelsberg-Ragaglia, V., Wszolek, Z., Reed, L., Miller, B. I., Geschwind, D. H., Bird, T. D., McKeel, D., Goate, A., Morris, J. C., Wilhelmsen, K. C., Schellenberg, G. D., Trojanowski, J. Q., and Lee, V. M. Y. (1998) Science 282, 1914-1917.
# NCGC Assay Protocol Summary: Lyophilized bovine brain tubulin was reconstituted in RAB (100 mM MES, pH 6.9; 1 mM EDTA; 0.5 mM MgSO4) at a concentration of 10 mg/ml. Compounds (50 uM) were added to K18 tau (40 uM) in RAB and pre-incubated at room temperature for 60 minutes. To initiate the MT assembly reaction, 8.25 ul per well of 10 mg/ml tubulin was dispensed on a UV-clear 384-well plate, followed by 1.0 ul of 100 mM GTP in RAB and 41.25 ul of the compound:tau mixture. […] The plate was incubated in a Spectramax M5 plate reader at 37 C and the absorbance at 340 nm was read every minute for 45 minutes.
Compound,half-max time,max turbidity
O=C(Cc1ccccc1)Nc1sc2c(c1C(=O)Nc1ccc(Cl)cc1)CCCC2,10 min,0.682 (inactive)
COC(=O)c1c(NC(=O)CCCOc2ccc(C)cc2)sc2c1C(C(=O)OC)CC2 (stereo unspecified),11.1 min,0.764 (inactive)
CCOC(=O)c1nn(-c2ccc(OC)cc2)c(=O)c2c(N)scc12,12.7 min,0.782 (inactive)
COC(=O)c1c(NC(=O)CCCOc2ccc(C(C)(C)C)cc2)sc2c1C(C(=O)OC)CC2 (stereo unspecified),12.6 min,1.01 (inactive)
CCOC(=O)c1nn(-c2ccccc2)c(=O)c2c(N)scc12,12.3 min,0.65 (inactive)
COC(=O)c1c(NC(=O)CCCOc2cccc(C)c2)sc2c1C(C(=O)OC)CC2 (stereo unspecified),12 min,0.825 (inactive)
COC(=O)c1c(NC(=O)C(C)(C)C)sc2c1C(C(=O)OC)CC2 (stereo unspecified),12.9 min,0.839 (inactive)
COC(=O)c1nn(-c2ccc(OC)cc2)c(=O)c2c(N)sc(C)c12,13.3 min,0.579 (inactive)
